High-throughput results as filed in PubChem.
FMDV antiviral: High Throughput Screening for Foot and Mouth Disease Virus Antivirals; FMDV antiviral cell-based qHTS; Potency, µM (highest dose often 57.9 µM), inactives show at the top dose activity change, negative = inhibition, most hits filed as inhibitors; 410,000 compounds, 1.2% hits; calls by dose curve; tested in HEK293T cells; note: read-out not given here; potency is the fitted concentration of half-maximal effect; nearly all actives have a fitted effect of over 45% in size
MARV entry inh: qHTS for inhibitors of binding or entry into cells for Marburg Virus | Marburg virus pseudotyped entry inhibition, cell reporter | Potency, µM (top dose mostly 37.8 µM), for the others: top-dose activity change, negative = inhibition, most hits filed as inhibitors | 300,000 compounds, 1.8% hits | AID 540276, 2011; calls by dose curve; tested in HEK293 cells; note: potency is the fitted concentration of half-maximal effect
HCMV antiviral: qHTS Assay for inhibitors of the human cytomegalovirus (HCMV). 410,000 compounds, 4.5% hits. HFF cells, HCMV-luciferase reporter, 72 h; stronger effect = lower value. activity change, negative = inhibition, % at 57.5 µM; in the data active = activity change below about -60%; inconclusive = no clear call, values can overlap the other calls; inactive = above about -39%
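Human foreskin fibroblasts infected with luciferase-reporter HCMV at MOI 1 PFU/cell, compounds at two doses. Luciferase measured 72 h post infection; normalized to buffer-only basal and Salinomycin (10uM) controls.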
Lassa entry inh: qHTS for Inhibitors of binding or entry into cells for Lassa Virus. Lassa virus pseudotype entry inhibition, cell reporter. Potency, µM (highest dose often 37.9 µM), for inactives: top-dose activity change, negative = inhibition, actives largely listed as inhibitors. 300,000 compounds, 1.2% hits. AID 540256, 2011; calls by dose curve; tested in HEK293 cells; note: potency is the fitted concentration of half-maximal effect; nearly all actives have a fitted effect of over 50% in size
* marks the source's active call; other numbers are inactive results; u = inconclusive; x = no result given; ! = not confirmed by another sample; [ ] = another dose, or the depositor's remark. In the library only some 6.2% were active in any assay of this set; here they are far more common. % is set by controls: 0 for no effect and ±100 for the full control effect.

SMILES | FMDV antiviral | MARV entry inh | HCMV antiviral | Lassa entry inh
Cc1ccc(NS(=O)(=O)c2cc(NC(=O)C(C)Oc3ccccc3)ccc2C)c(C)c1 (configuration not stated) | 12.7% | 4.61µM* | -6.9 | u
CC(=O)Nc1ccc(C(=O)OCC(=O)N(c2ccccc2)C2CCS(=O)(=O)C2)cc1 (configuration not stated) | 1.8% | x | 0.6 | x
CCC[C@H](CN[C@@H](CNC)[C@H](C)CC)NCCc1cc(C(F)(F)F)cc(C(F)(F)F)c1 | u | x | -78.0* | x
Cc1cccnc1-c1cccc2c1OC(CNC(=O)C(=O)c1ccccc1)C2 (configuration not stated) | -9.9% | x | x | x
COCc1ccc(CN2CCOc3c(cc(-c4cc(C)c5cccc(OC)c5n4)cc3OC)C2)o1 | -11.3% | x | x | x
Cc1cc(C)n(Cc2cccc(C(=O)NCC3Cc4cccc(-c5ncccn5)c4O3)c2)n1 (configuration not stated) | -8.0% | x | x | x
Cc1sc2ncnc(N3CCC(C(=O)N(C)CC(=O)Nc4ccccc4Cl)CC3)c2c1C | 22.4µM* | u | -78.8* | 10µM*
CCCCC(=O)Nc1ccccc1C(=O)N1CCOCC1 | 17.1% | 10.6% | -2.8 | -10.0%
COc1ccccc1NC(=O)c1ccc(CN(c2cc(Cl)ccc2C)S(=O)(=O)c2ccccc2)cc1 | -16.2% | u | -20.3 | 4.9%
CN1CCN(C(=O)CCN2C(=O)/C(=C/c3ccccc3Cl)SC2=S)CC1 | -28.4% | u | -84.7* | -29.8%[46.1 µM]
CCCCn1c(CN2CCN(c3cccc(Cl)c3)CC2)nc2c1c(=O)n(C)c(=O)n2C | -21.2% | u | -88.8* | -1.3%
Cc1ccccc1C(OCCN(C)C)c1ccccc1 (configuration not stated) | -10.5% | 12.6µM*! | -26.9 | u
Cc1ccc(C(O)(c2ccccc2)c2ccccc2C(C)N(C)C)c(C)c1 (configuration not stated) | x | 5.8µM* | u | 8.2µM*
COc1cc(/C=C/c2ccc3cccc([N+](=O)[O-])c3n2)ccc1OCC#N | -22.9% | u | -93.4* | u
COc1cc(OC)c(/C=C2\C(=O)Nc3ccccc32)c(OC)c1 | 28.2µM* | x | -32.9 | x
O=C(c1ccccc1)c1ccc(NCCCn2ccnc2)c([N+](=O)[O-])c1 | 9.9% | u | u | u
Cc1ccc(C(=O)N2c3ccccc3OCC2C)cc1 (configuration not stated) | -11.1% | x | -12.8 | x
CC(CNC(=O)c1nnc(Cc2ccc(F)cc2)o1)c1ccccc1 (configuration not stated) | -5.6% | x | -14.3 | -8.8%[46.1 µM]
Cc1sc2ncnc(N3CCC(C(=O)N(C)CC(=O)Nc4ccccc4Br)CC3)c2c1C | u | u | -63.0* | -26.7%
CC(=O)Nc1ccc(C=NNc2nnc(NN=Cc3ccc(NC(C)=O)cc3)c3ccccc23)cc1 | -9.1% | u | -6.1 | 1.58µM*
COc1cc(NC(=O)c2cccc(C)c2)ccc1NC(=O)c1cc2ccccc2o1 | -20.6% | x | -86.7* | x
Cc1ccsc1CN1CCc2nnc(CCNC(=O)c3ccc(F)cc3)n2CC1 | -4.4% | x | x | x
CC1CCN(CCn2c(=S)[nH]c3ncccc3c2=O)CC1 | x | 1.7% | x | x
Cc1cc(C)cc(-n2c3ccc(NC(=S)NC4CCCCC4)cc3c(=O)n2C)c1 | 12.8% | x | -24.2 | x
O=c1[nH]c2ccccc2n1C1CCN(C(c2cc3ccccc3o2)c2nnnn2Cc2ccccc2)CC1 (configuration not stated) | u | x | -101.2* | x
SMILES | FMDV antiviral | MARV entry inh | HCMV antiviral | Lassa entry inh
CCCC(O)c1nnc(Nc2cccc(Cl)c2)s1 (configuration not stated) | x | x | -0.9 | x
Cc1ccc(S(=O)(=O)NC2CC(C)(C)NC(C)(C)C2)c(C)c1C | -6.3% | -29.7% | -21.7 | 1.7%
CCOC(=O)N1CCN(Cc2ccc3c(c2)CN(C(=O)c2cc(-c4ccccc4)no2)CCO3)CC1 | 25.1µM* | x | x | x
COCc1c(C(=O)N2CCN(C)CC2)cnn1-c1ncc2c(n1)-c1ccccc1CCC2 | -10.2% | x | x | x
COC(=O)C1=C(C)N=C2SC(C)C(=O)N2C1c1ccc(C(=O)OC)cc1 (configuration not stated) | 10.1% | u | -87.6* | -1.2%
COc1ccc(Cn2c(CCC(=O)Nc3cccc(OC)c3)nc3cccnc32)cc1 | -15.4% | 1.7%[46.1 µM] | -17.9 | u
O=C(Nc1ccc(S(=O)(=O)Nc2ccccc2)cc1)c1ccc(CN2CCOCC2)cc1 | u | x | -89.8* | x
CCOC(=O)c1nc(Nc2cc(Cl)ccc2OC)c2ccccc2n1 | -12.5% | x | -69.8* | x
COc1ccc(C(C(=O)NC2CCCC2)N(Cc2ccccc2)C(=O)c2nsc(Cl)c2Cl)cc1 (configuration not stated) | x | u | 8.1 | u
Cc1ccc(C(=O)C2=C(O)C(=O)N(Cc3cccnc3)C2c2ccc(Cl)cc2)o1 (configuration not stated) | 15.8µM* | -0.2%[46.1 µM] | -26.0 | -9.3%[46.1 µM]
Cc1ccc(NCC(=O)N/N=C/c2cccc(Oc3ccccc3)c2)cc1 | u | 4.2% | u | 2.31µM*
O=C1NC2(CCCCC2)C(=O)N1Cc1cccc(C(F)(F)F)c1 | -7.3% | 0.8% | -102.6* | -7.7%
COc1cc2[nH]c(=O)n(CCC(=O)N3CCc4ccccc4C3)c(=O)c2cc1OC | -6.8% | -5.3% | 4.6 | -2.9%
Cc1ccc(C(O)(c2ccc(C)c(C)c2)C2CN3CCC2CC3)cc1C (configuration not stated) | u | x | -97.3* | x
CCOc1ccc(CNC(=O)CCCn2nc(CC)n3c(cc4occc43)c2=O)cc1 | -10.5% | x | -60.0* | x
CCCC/C(C)=N/NC(=O)CN(c1ccc(Br)cc1)S(=O)(=O)c1ccccc1 | -11.4% | 6.4% | -16.2 | 1.6%
COc1ccc2c3c([nH]c2c1)[C@H](CO)N(C(=O)c1cccc(F)c1)CC31CCN(S(=O)(=O)c2cccs2)CC1 | x | x | -17.0 | x
CCC1CCc2nc3sc(C(=O)Nc4cccc(C(F)(F)F)c4)c(N)c3cc2C1 (configuration not stated) | -23.9% | 11.3%[46.1 µM] | -33.1 | u
CC[C@H](C)[C@H]1O[C@]2(C=C[C@@H]1C)C[C@@H]1C[C@@H](C/C=C(\C)[C@@H](O[C@H]3C[C@H](OC)[C@@H](O[C@H]4C[C@H](OC)[C@@H](O)[C@H](C)O4)[C@H](C)O3)[C@@H](C)/C=C/C=C3\CO[C@@H]4[C@H](O)C(C)=C[C@@H](C(=O)O1)[C@]34O)O2 | 0.0% | x | x | x
CN(C)c1oc(-c2ccc(COc3ccccc3)o2)nc1C#N | -4.5% | 13.0%[46.1 µM] | 0.8 | -6.6%[46.1 µM]
C#Cc1cccc(C(=O)NCc2nc(-c3ccccc3NC(C)=O)oc2C)c1 | 2.0% | x | x | x
CCC1=NN2C(=N)/C(=C\c3cccn3-c3ccc(Cl)cc3)C(=O)N=C2S1 | -18.3% | 5.6%[46.1 µM] | -81.1* | -11.7%
CCOc1ccc(OCc2cccc(C(=O)N3CCOCC3)c2)cc1 | -1.0% | 2.2% | 152.5 | x
COc1cc(/C=N/NC(=O)c2sc(N)c(C#N)c2C)cc(Br)c1O | -7.1% | u | -67.0* | u
Cc1ccc(-c2cc(-c3ccc(C)cc3)[n+](-c3ccccc3)c(-c3ccc(C)cc3)c2)cc1 | 7.08µM* | x | x | x
Cc1ccc(OCc2nnc(SCC(=O)Nc3cccc4ccccc34)n2-c2ccccc2)cc1 | -23.7% | 12.6µM* | 25.8 | u
